Measurements from PubChem BioAssay AID1053125 (Broad Institute, 2014).
Potency and affinity values are given separately. Activity calls are given as the source filed them.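 The calls were made as follows: active = viability loss whose fitted half-maximal concentration is at most twice the top valid tested dose; inconclusive = flat curve with 30 to 70% loss, or poor fit; inactive = the rest.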

Test: viability loss in HepG2 liver cells – cell-based, ATP luminescence, cherry-pick, set 6, cytotoxicity control, dose response (AID 1053125);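 also: negative values mean loss of viability signal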
Details: ATP luminescence (CellTiter-Glo), 72 h; series mostly up to 26 µM

Which outcome does the source give for COc1cc(/C=C(\C#N)C(=O)NC(C)C)cc(Cl)c1O here?
Its outcome is “inactive”.

With CCOc1ccc(C2C(C#N)=C(N)Oc3cc(O)ccc32)cc1OCC (stereo not given) as the molecule, how does the outcome read?
Its outcome is “inactive”.

With COCCN1C=C(C(=O)OC)C(c2ccc(Cl)cc2)C(C(=O)OC)=C1 as the molecule, how does the outcome read?
Its outcome is “inactive”.

For Cc1cc(-n2c(=O)c(C#N)cc3c(=O)n4ccccc4nc32)no1, which outcome is on record?
The outcome was “inactive”.

With Fc1ccc(-c2nc3ccccn3c2NCc2ccc3c(c2)OCO3)cc1 as the molecule, how does the outcome read?
Its outcome is “inactive”.

With CSc1ccc(Cl)c(C(=O)N2CCOc3ccccc32)c1 as the molecule, how does the outcome read?
The outcome was “inactive”.

Which outcome does the source give for COc1c(Cl)cc(-c2noc(C)c2C(=O)NCc2ccc3c(c2)OCO3)cc1Cl here?
The outcome was “inactive”.

With Cc1cc2cc(CNC(=O)c3ccco3)ccc2n1C as the molecule, how does the outcome read?
The outcome was “inactive”.

With O=C(O)[C@@H]1CCCN1S(=O)(=O)c1cccc(S(=O)(=O)N2CCC[C@H]2C(=O)O)c1 as the molecule, how does the outcome read?
Its outcome is “inactive”.

Which outcome does the source give for CCN1C=C(C(=O)OC)C(c2cccc(OC)c2OC)C(C(=O)OC)=C1 here?
The outcome was “inactive”.

Which outcome does the source give for CC1CCN(S(=O)(=O)N2CCC(C(=O)NC3CCCC3)CC2)CC1 here?
The outcome was “inactive”.

With Cc1cccn2c(=O)c3cc(C(=O)NCCN4CCOCC4)c(=N)n(Cc4ccc(F)cc4)c3nc12 as the molecule, how does the outcome read?
Its outcome is “inactive”.

For O=c1[nH]c(Nc2ccccc2Cl)cc2ccccc12, which outcome is on record?
The outcome was “inactive”.

For COc1ccc(S(=O)(=O)N2CCCC2CNC(=O)C(=O)NC2CCCC2)cc1 (stereo not given), which outcome is on record?
Its outcome is “inactive”.

Which outcome does the source give for Cc1c2c(n3c(nc4ccccc43)c1C#N)N(CCN1CCOCC1)CC2 here?
The outcome was “inactive”.

Which outcome does the source give for Cc1ccc2[nH]c3ccccc3c(=O)c2c1 here?
Its outcome is “inactive”.

For COC(=O)C1=CN(Cc2ccc(OC)c(OC)c2)C=C(C(=O)OC)C1c1cccc(F)c1, which outcome is on record?
The outcome was “inactive”.

With O=C(O)C1=CC[C@@H](c2ccc(Cl)cc2)N(S(=O)(=O)c2ccc(Cl)cc2)[C@H]1c1ccc(F)cc1 as the molecule, how does the outcome read?
Its outcome is “inactive”.

Which outcome does the source give for CCC(C)n1c(=N)c(C#N)cc2c(=O)n3cccc(C)c3nc21 (stereo not given) here?
Its outcome is “inactive”.

For Cc1c(C(=O)NCc2cccc([N+](=O)[O-])c2)sc(=O)n1Cc1cccc(F)c1, which outcome is on record?
Its outcome is “inactive”.

For COc1ccc(S(=O)(=O)Cc2ccc(C(=O)N3CCN(Cc4ccccc4)CC3)o2)cc1, which outcome is on record?
The outcome was “inactive”.

Which outcome does the source give for CCOC(=O)c1cc2c(=O)n3ccccc3nc2n(Cc2ccc(Cl)cc2)c1=N here?
The outcome was “inactive”.

For CC(C)CCN(CCC(C)C)CC(O)Cn1c2ccccc2c(=O)c2ccccc21 (stereo not given), which outcome is on record?
The outcome was “inactive”.

Which outcome does the source give for CCc1ccccc1S(=O)(=O)Cc1ccc(C(=O)N2CCN(c3ccccc3OC)CC2)o1 here?
The outcome was “inactive”.

With COC(=O)c1cc(=O)n(Cc2ccc3c(c2)OCO3)c(=Nc2ccc(F)c(Cl)c2)s1 as the molecule, how does the outcome read?
The outcome was “inactive”.

With O=C1CCc2cc(S(=O)(=O)NC(Cc3ccccc3)C(=O)NCCC3=CCCCC3)ccc2N1 (stereo not given) as the molecule, how does the outcome read?
Its outcome is “inactive”.

Which outcome does the source give for CCOC(=O)C(NC(=O)c1ccccc1)(OCC1(CC)COC1)C(F)(F)F (stereo not given) here?
Its outcome is “inactive”.

For CC(C)(C)[C@H]1CCC(=O)N([C@H](CSc2ccccc2)Cc2ccccc2)CC1, which outcome is on record?
Its outcome is “inactive”.

Which outcome does the source give for Clc1ccccc1C1=CC(c2ccco2)n2ncnc2N1 (stereo not given) here?
The outcome was “inactive”.

For Cc1cccn2c(=O)c3cc(C(=O)NCCN4CCOCC4)c(=N)n(CCc4ccccc4)c3nc12, which outcome is on record?
The outcome was “inactive”.

For Cc1c(O)ccc2cc(S(=O)(=O)c3ccccc3)c(=O)oc12, which outcome is on record?
The outcome was “inactive”.

For CCOc1ccc2nc(NCCNC(=O)CC)c(C#N)cc2c1, which outcome is on record?
The outcome was “inactive”.

Which outcome does the source give for COc1ccc(CCNC(=O)CSc2cn(Cc3cccc(C)c3)c3ccccc23)cc1OC here?
Its outcome is “inactive”.

Which outcome does the source give for O=C(Nc1ccc2c(c1)OCCO2)c1ccc(NC(=O)C2CCCO2)cc1 (stereo not given) here?
The outcome was “inactive”.

For COc1cc(C(=O)OCC(C)=O)cc(NC(=O)c2ccco2)c1OC, which outcome is on record?
The outcome was “inactive”.
